Screening results from PubChem.
uPA surface inh – qHTS for Inhibitors of Cell Surface uPA Generation | cell surface uPA generation assay, qHTS | hit rate 0.31% among 330,000 | Potency, µM (highest dose often 38.3 µM), inactives show at the top dose activity change, negative = inhibition, usual class: inhibitors; active means well fitted inhibition curve with a large enough effect; inconclusive means small, poorly fitted or top-dose-only effect; inactive means no such curve, though single readings can be large or run the other way; tested in mouse RAW 264.7 cells; further: potency means the concentration at half of the fitted maximal effect; on the % scale 0 is the no-effect control and ±100 the full control effect; nearly all actives have a fitted effect of over 55% in size
Nrf2 ARE act – qHTS of Nrf2 Activators | Potency, µM (highest dose often 46.1 µM), without a hit: at the top dose activation, actives largely listed as activators | hit rate 0.31% among 410,000 | AID 624171, 2012 | AREc32 ARE-luciferase reporter (MCF7-derived line), luminescence, 24 h; further: potency means the concentration at half of the fitted maximal effect; % of control where 0% means no effect; nearly all actives have a fitted effect of over 65% in size
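For detection, Steady-Glo was added and plates sat 30 min at RT; before that, AREc32_Fluc cells grown overnight in OPTI-MEM/5% FBS had been treated with 23 nL compound for 24 hr at 37 deg C.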
ALOX12 inh – Primary qHTS assay for inhibitors of human arachidonate 12S-lipoxygenase (ALOX12): Round 2 | hit rate 1.1% among 580,000 | AID 1671190, 2021 | purified 12hLO, xylenol orange hydroperoxide absorbance | Potency, µM (highest dose often 108 µM), inactives show at the top dose activity change, negative = inhibition, actives largely listed as inhibitors; further: potency means the concentration at half of the fitted maximal effect; on the % scale 0 is the no-effect control and ±100 the full control effect
Target sequence (P18054 whole entry, looked up): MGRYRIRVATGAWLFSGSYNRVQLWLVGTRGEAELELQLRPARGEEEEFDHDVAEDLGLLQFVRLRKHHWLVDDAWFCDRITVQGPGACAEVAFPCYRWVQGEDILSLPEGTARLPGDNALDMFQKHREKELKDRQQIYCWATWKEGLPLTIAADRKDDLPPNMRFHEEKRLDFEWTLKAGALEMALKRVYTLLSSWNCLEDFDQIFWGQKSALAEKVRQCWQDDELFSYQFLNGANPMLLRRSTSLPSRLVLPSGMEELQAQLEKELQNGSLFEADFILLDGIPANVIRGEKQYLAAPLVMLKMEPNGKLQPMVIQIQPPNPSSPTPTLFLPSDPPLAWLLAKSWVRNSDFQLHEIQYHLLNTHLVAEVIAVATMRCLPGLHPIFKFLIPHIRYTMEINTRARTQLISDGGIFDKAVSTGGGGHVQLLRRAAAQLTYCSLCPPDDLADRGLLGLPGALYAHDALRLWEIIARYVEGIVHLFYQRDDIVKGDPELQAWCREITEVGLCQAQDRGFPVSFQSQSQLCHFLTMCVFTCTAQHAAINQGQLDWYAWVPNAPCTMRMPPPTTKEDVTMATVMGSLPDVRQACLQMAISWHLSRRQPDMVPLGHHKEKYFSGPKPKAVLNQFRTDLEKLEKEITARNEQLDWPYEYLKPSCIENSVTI
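Purified human 12hLO (150 nM final) in 25 mM Hepes, 0.01% Triton X-100, pH 7.0 was preincubated 15 min at room temperature with compound. Then 40 uM arachidonic acid was added, 30 min. Hydroperoxide was read by Fe-XO absorbance ratio 573/405 nm.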
a7 integrin act – qHTS for Activators of Integrin-Mediated Alleviation for Muscular Dystrophy; Potency, µM (highest dose often 38.3 µM), for inactives: top-dose activation, actives largely listed as activators; hit rate 0.064% among 350,000; alpha7betagal myoblasts, beta-gal FDG fluorescence, 48 h; AID 624291, 2012;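 further: potency means the concentration at half of the fitted maximal effect; 100% = response of the positive control SU9516; nearly all actives have a fitted effect of over 60% in size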
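alpha7betagal+/- myoblasts (passage 13, 250/well) treated 48 h at 37C with compounds at 1:260 dilution of DMSO stock. Lysed, then beta-galactosidase activity read as FDG fluorescence (ex 480/em 540) after 30 min, with pre-read for autofluorescence.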
IL2 activator – qHTS of IL-2 Activators | AID 652025, 2013 | activation, % (series mostly up to about 46 µM) | hit rate 0.065% among 360,000 | IL-2 activation reporter assay, cell-based qHTS; stimulated with anti-CD3/CD4/CD28 beads; in transgenic mouse T cells; in the data active means activation above about 50%; inconclusive means mostly about 30% to 49%; further: 0% is about no effect
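Readout: EGFP and DsRed signals by fluorescent plate cytometry. Unstimulated transgenic mouse T cells received compound 60 min before antibody-bead stimulation, then incubated 18 h at 37 degrees C.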
An asterisk follows results filed as active; ? = inconclusive; . = no result given; ! = a repeat was not active; [ ] = dose if it differs, or a comment. Most compounds without a hit are left out; they make up all but 1.5% or so of the library. Unless noted, the call rests on the fitted dose curve; in most records, active means well fitted curve in the direction sought with a large enough effect; inconclusive means small, poorly fitted or top-dose-only effect, or another doubt; inactive means no such curve, though single readings can be large; an effect the other way counts as inactive or inconclusive.

SMILES | uPA surface inh | Nrf2 ARE act | ALOX12 inh | a7 integrin act | IL2 activator
O=c1cc(CN2CCN(Cc3ccc(F)cc3)C(CCO)C2)[nH]c2ccccc12 (configuration not stated) | -3% | -1% | 35µM* | -7% | -2
COC1=CC(=Cc2c(N)n3nc(CC(=O)N4CCCCC4)sc3nc2=O)C=C(OC)C1=O | 7% | 0% | -4% | ? | 85*
O=C1COc2ccc(NCCOc3ccccc3)nc2CN1Cc1ccccc1F | . | . | -1%[176 µM] | . | .
Cc1nonc1Cc1nc(C2CCOCC2)nn1CC1COCCO1 (configuration not stated) | . | . | 31% | . | .
Cc1cccc(N/N=C/c2ccc(C#N)cc2)c1 | . | . | 18µM* | . | .
Cc1ccc(NS(=O)(=O)c2cc([N+](=O)[O-])ccc2N/N=C/c2ccc(N(c3ccccc3)c3ccccc3)cc2)c(C)c1 | . | . | 39% | . | .
CC1CCN(CC2C(=O)O[C@@H]3C[C@@]4(C)CCC[C@H](C)C4=C[C@H]23)CC(C)(C)C1 (some centres not stated) | -10% | 8.9µM* | ? | -51% | 0
Cc1ccc(-n2c(-c3ccccc3)cc(C=Nc3ccc(C)c(C)c3)c2-c2ccccc2)cc1 | . | . | 20µM* | . | .
Cc1csc(-c2ccc3cc(Cl)cc(Cl)c3n2)n1 | . | 2.5µM* | -3% | . | 0
Cc1occc1C(=O)OCC(=O)c1sc2ccccc2c1C | . | . | 32µM* | . | .
CS(=O)(=O)Nc1cc(NC(=O)c2ccccc2SCC2CCCO2)ccc1F (configuration not stated) | . | . | -9% | . | .
N#C/C(=C\c1ccc(-c2ccccc2Cl)o1)c1ccccc1 | . | . | 5% | . | .
CCCCN(CC)c1ccc(NS(=O)(=O)c2ccc3c(c2)CCCC3)cc1C(=O)O | . | . | 1.6µM* | . | .
O=C(O)Cc1sc(Nc2ccccc2)nc1-c1ccccc1 | . | 17% | 0% | . | .
CC(=O)c1c(C)[nH]c(-c2ccccc2)nc1=S | -2% | 9% | 17% | 27% | 6
COc1cccc(C2C(C(=O)c3cc4ccccc4o3)=C(O)C(=O)N2c2cc(C)on2)c1OC (configuration not stated) | 6% | 18% | ? | 0% | 0
Cc1ccc(S(=O)(=O)Nc2c(C)n(C)n(-c3ccccc3)c2=O)cc1C(=O)OC(C)C(=O)N(C)c1ccccc1 (configuration not stated) | -6% | 2% | -11% | -25% | 0
O=C(NS(=O)(=O)Nc1ccccc1)C1=C(N2CCCC2)COC1=O | -5% | 0% | 16µM* | -13% | 1
CCOc1cccc(CN2CC(C(=O)NCc3ccncc3)C3(CCOCC3)C2)c1 (configuration not stated) | . | . | 86% | . | .
COc1ccc(Br)c2oc(S)cc(=O)c12 | 9% | 5% | 6.3µM* | 4% | 1
CCN1CCN(CCC2Oc3cc([N+](=O)[O-])ccc3NC2=O)CC1 (configuration not stated) | 0% | 0% | -3% | 2% | -1
COc1cccc(-n2sc3c(c2=S)-c2cc(OC)ccc2NC3(C)C)c1 | -10% | -1% | ? | 0% | -3
Fc1ccc(N/N=C/c2cccc(Br)c2)c(F)c1 | . | . | 16µM* | . | .
C[C@H]1COC(=O)[C@H](NC(=O)OCC2c3ccccc3-c3ccccc32)C/C=C\C[C@H](CC(=O)N(CCO)Cc2ccccc2)C(=O)N1 | ? | 4% | 40µM* | -8% | -1
O=C1NCCCCCN(C(=O)Nc2ccccc2)[C@H]2CCCC[C@@H]12 | . | . | 77% | . | .
SMILES | uPA surface inh | Nrf2 ARE act | ALOX12 inh | a7 integrin act | IL2 activator
O=[N+]([O-])CC(=Nc1ccc(Cl)cc1)N/N=C\c1oc(O)c2ccccc12 | -4% | 10% | 4µM* | 4% | -1
Nc1nc(Cl)nc2c1ncn2[C@H]1C[C@H](O)[C@@H](CO)O1 | 0.32µM* | 0% | ? | . | -1
CC(=O)Nc1ccc(CN2CCn3c(nnc3C3CCNCC3)C2)cc1 | . | . | 11µM* | . | .
COC(=O)C1=C(C)N(c2cccc(C)c2)C(=S)NC1c1ccc(C)s1 (configuration not stated) | . | . | 35µM* | . | .
Cc1c(C(=O)NN2CCCCC2)nn(-c2ccc(Cl)cc2Cl)c1-c1ccc(Cl)cc1 | . | . | 24µM*! | . | .
O=C(O)Cc1sc(Nc2ccc(Cl)cc2)nc1-c1cccs1 | -1% | ? | 14µM* | 9% | 0
O=C(NCC1CCCN(C(=O)c2ccc3[nH]ccc3c2)C1)c1ccc(-c2ccccc2)cc1 (configuration not stated) | . | . | 2% | . | .
S=C(NCCc1ccccc1)Nc1ccc(Br)cc1 | 0% | 1% | 35µM* | -45% | 0
CC(C)(C)c1ccc(OCCNC(=S)Nc2ccccc2)cc1 | 4% | 6% | 45µM* | 8% | -6
O=c1cc(NCc2ccco2)c2ccccc2o1 | -4% | 13µM* | -24% | 2% | 0
O=C(NCCN1CCC(n2c(=O)[nH]c3ccccc32)CC1)c1ccccc1 | . | -1% | -57% | . | -1
Cc1ccccc1NC(=O)N1CCc2c(sc3c2CCCC3)C1c1ccccc1 (configuration not stated) | . | 5% | 2% | . | .
CN(Cc1ccc(Oc2ncccn2)cc1)CC1CCN(CCc2ccc(F)cc2)CC1 | . | . | 22% | . | .
O=C(N/N=C/c1ccsc1)c1ccncc1 | . | . | 1% | . | .
COc1ccc(C(=O)c2sc3nc(C)cc(-c4cccs4)c3c2N)cc1OC | 1% | 0% | -16% | -34% | 550*
COc1cc(SC)ccc1C(=O)N[C@H]1C[C@@](O)(C(=O)N[C@@H](Cc2cccs2)C(N)=O)C[C@@H](O)[C@@H]1O | . | . | 30% | . | .
Cn1nnnc1Sc1ncnc2scc(-c3ccc(Cl)cc3)c12 | ? | -2% | -2% | . | -1
COC(=O)c1ccccc1NC(=O)COc1ccccc1 | -19% | 10% | 0% | -1% | -2
O=C(NC(=S)NCc1ccncc1)c1ccccc1 | 1% | 0% | -7% | 17% | -5
COc1cc(-c2nnc(SCC(=O)N3c4ccccc4Sc4ccccc43)o2)cc(OC)c1OC | 0% | -1% | -22% | 10% | 0
CC(C)OC(=O)c1ccc(NCc2cc(O)ccc2O)cc1 | 0% | 13µM* | ? | -50% | -3
COC(=O)c1cc(-c2ccccc2)nc2ccccc12 | . | . | 10% | . | .
CCCOC(=O)c1cc(-c2ccc(/C=C3/C(=O)N(C)C(=O)C(C#N)=C3C)o2)ccc1Cl | 4% | 2% | . | 9% | -1
